This note sets out measurements from PubChem BioAssay.

Unmarked numbers belong to inactive results. The rule behind the calls is not given here.

The test system of this test is Aerobactin synthetase IucA (Klebsiella pneumoniae hvKP1). Put plainly: IucA enzyme inhibition, primary screen, biochemical, Spectrum library (AID 1346200).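 Note: 100% = wells without compound and 0% = wells lacking enzyme.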 As to conditions: malachite green pyrophosphate, A620, at 8 µM, hits give low values.
For `C#CCCCCCCCCCCCC(O)CC(O)COC(C)=O` (centres undefined), the activity remaining is 109%.

Take `CC1=C(/C=C/C(C)=C/C=C/C(C)=C/C=C/C=C(C)/C=C/C=C(C)/C=C/C2=C(C)C(=O)C(O)CC2(C)C)C(C)(C)CC(O)C1=O` (centres undefined): the activity remaining was 109%.

In the case of `FC(F)(F)C(Cl)Br` (centres undefined), the activity remaining was 106%.

Take `CC1(C)CCCC2(C)C3C1[C@@H](O)C2(C)C[C@H]3O` (some centres undefined): the activity remaining is 105%.

In the case of `CCCCCCCCCCCCC[N+](C)(C)Cc1ccccc1`, the activity remaining is 104%.

For `Nc1cc(-c2ccncc2)c[nH]c1=O`, the activity remaining is 122%.

In the case of `CC(=O)OCC(=O)[C@@]1(O)[C@H](OC(C)=O)CC2C3CCC4=CC(=O)C=C[C@]4(C)[C@@]3(F)[C@@H](O)C[C@@]21C` (some centres undefined), the activity remaining was 120%.

For `NC(=O)c1ccc[n+]([C@@H]2O[C@H](COP(=O)([O-])OP(=O)(O)OC[C@H]3O[C@@H](n4cnc5c(N)ncnc54)[C@H](OP(=O)(O)O)[C@@H]3O)[C@@H](O)[C@H]2O)c1`, the activity remaining is 101%.

In the case of `CC(=O)NS(=O)(=O)c1ccc(N)cc1`, the activity remaining was 126%.

As for `CC1=C2[C@](C)(C=CC1=O)C[C@H](O)[C@H]1[C@H](C)C(=O)O[C@]21C`, the activity remaining is 107%.

In the case of `CCN(CC)CCOC(=O)C(c1ccccc1)c1ccccc1`, the activity remaining is 112%.

With `CCCCCCCCNC(C)C(O)c1ccc(SC(C)C)cc1` (centres undefined), the activity remaining was 114%.

In the case of `CC(C)CCCC(C)C1CCC2C3C[C@@H](O)[C@@]4(O)C[C@@H](O)CC[C@]4(C)C3CC[C@]12C` (some centres undefined), the activity remaining was 123%.

For `N[C@@H](C(=O)O)[C@@H](O)[C@H](O)[C@H](O)CO`, the activity remaining is 120%.

In the case of `C[C@H]1CC2C([C@@H](O)C[C@@]3(C)C2CC[C@]3(O)C(=O)COC(=O)CCC(=O)O)[C@@]2(C)C=CC(=O)C=C12` (some centres undefined), the activity remaining was 91.3%.

As to `CCN1C[C@]2(OC(=O)c3ccccc3NC(C)=O)CCC(OC)[C@]34C1[C@H](CC23)[C@@]1(O)CC(OC)[C@H]2CC4C1(O)[C@H]2OC` (some centres undefined), the activity remaining was 95.9%.

In the case of `Cc1cc(-c2ccccc2)nnc1NCCN1CCOCC1`, the activity remaining was 110%.

With `COC(=O)C1=CO[C@@H](C)[C@@H]2CN3CC[C@@]4(C(=O)Nc5ccccc54)[C@H]3CC12` (some centres undefined), the activity remaining is 101%.

In the case of `COc1ccc(-c2cc(=O)c3c(O)cc(OC)c(OC)c3o2)c(OC)c1`, the activity remaining is 94.3%.

For `O=c1c2ccccc2oc2ccccc12`, the activity remaining is 117%.

Take `CC(C)C[C@@H](NC(=O)OCC1c2ccccc2-c2ccccc21)C(=O)O`: the activity remaining is 119%.

With `C=C1C(=O)OC2CC1C(OC(C)=O)C/C(C)=C/CC/C(C)=C/CC[C@]2(C)O` (some centres undefined), the activity remaining was 123%.

As for `CN[C@@H]1[C@H](OC2[C@H](O[C@H]3[C@H](O)[C@@H](O)[C@H](N=C(N)N)[C@@H](O)[C@@H]3N=C(N)N)O[C@@H](C)[C@]2(O)C=O)O[C@@H](CO)[C@H](O)[C@H]1O` (some centres undefined), the activity remaining is 108%.

Consider `COc1ccc(C2Sc3ccccc3N(CCN(C)C)C(=O)C2OC(C)=O)cc1` (centres undefined), for which the activity remaining was 114%.

Turning to `CC1(C)C(=O)CC[C@@]2(C)C1C[C@@H](O)[C@@]1(C)C3=CC(=O)O[C@@H](c4ccoc4)[C@]3(C)CCC21` (some centres undefined), the activity remaining is 111%.

As to `C[C@H](CCC(=O)O)[C@H]1CCC2C3C(CC[C@@]21C)[C@@]1(C)CC[C@@H](O)C[C@H]1C[C@H]3O` (some centres undefined), the activity remaining was 101%.

With `CC(=O)OC[C@@]1(O)C[C@@]23CCC4c5ccoc5CC[C@]4(C)C2CC[C@@H]1C3` (some centres undefined), the activity remaining is 119%.

Take `CC1=C(/C=C/C(C)=C/C=C/C(C)=C/CO)C(C)(C)CCC1`: the activity remaining was 105%.

In the case of `O=c1[nH]cnc2nc[nH]c12`, the activity remaining is 89.8%.

Regarding `CC(=O)OC1CCC2(O)CC1(C)CCC1C2CC1(C)C` (centres undefined), the activity remaining was 107%.

For `CCOC(=O)c1c(C)cc(O)c(C=O)c1O`, the activity remaining was 97.7%.

Regarding `COc1cc2cc3c4cc(OC)c(OC)cc4cc[n+]3c(C)c2cc1OC`, the activity remaining was 95.4%.

As to `CC(C)(N=NC(C)(C)C(=N)N)C(=N)N`, the activity remaining is 105%.

On to `COc1ccc(/C=C/C(=O)c2ccc(O)cc2O)cc1OC`, for which the activity remaining is 93.4%.

Consider `COc1ccc2c(c1)OCC(Cc1ccc(OC)c(O)c1)C2=O` (centres undefined), for which the activity remaining was 115%.

Consider `O=C(O)CN(CCN(CC(=O)O)CC(=O)O)CC(=O)O`, for which the activity remaining was 108%.

With `COc1cc(/C=C/C(=O)O)cc(OC)c1OC`, the activity remaining was 111%.

In the case of `C[C@@H]1CC2C3CCC4=CC(=O)C=C[C@]4(C)[C@@]3(F)[C@@H](O)C[C@]2(C)[C@@]1(O)C(=O)CO` (some centres undefined), the activity remaining is 119%.

For the molecule `CC(=O)O[C@H]1CC[C@@]2(C)C(CC[C@]3(C)C2CC=C2C4CC(C)(C)CC[C@]4(C)CC[C@]23C)C1(C)C` (some centres undefined), the activity remaining was 102%.
